Holding throughout (assay type): functional
The test system of test [1] is Plasmodium falciparum. Nature of the test: GSK_TCMDC: Inhibition of Plasmodium falciparum 3D7 in whole red blood cells, using parasite LDH activity as an index of growth. Test compounds present at 2uM.
Test [2] concerns Plasmodium falciparum. The test can be described thus: GSK_TCMDC: Inhibition of Plasmodium falciparum Dd2 in whole red blood cells, using parasite LDH activity as an index of growth. Test compounds present at 2uM.
The subject of test [3] is HepG2. The test can be described thus: GSK_TCMDC: Percent inhibition of human HepG2 cell line. Test compounds present at 10uM.

SMILES strings stand for the structures.

Regarding `COc1ccccc1C1CCN(CCN2CCC(NC(=O)c3ccc(-c4ccc(C#N)cc4)cc3)CC2)CC1`, the Inhibition (as a rule, the percentage by which the read-out fell short of the control) came to 99% in test [1], 42% in test [2] and 31% in test [3].

In the case of `CC(C)N1CCC(N(Cc2ccc(-c3ccc(C(F)(F)F)cc3)cc2)C(=O)Cn2c(SCc3cccc(F)c3F)cc(=O)c3ccccc32)CC1.O=C(O)C(O)C(O)C(=O)O`, the Inhibition in test [1] is 100%; in test [2], 77%; in test [3], 52%.

As to `CC(C)(CN)c1nc(-c2ccc(Cl)c(O)c2)c(-c2ccncc2)[nH]1.Cl`, the figures for the Inhibition in test [1], in test [2] and in test [3] were 97%, 98% and 34%, respectively.

Regarding `Cl.NC1=NC(CCc2ccccc2)N(c2ccc(Cl)cc2)C(N)=N1` (centres undefined), the Inhibition in test [1] is reported as 94%; in test [2] it was 20%; in test [3], 2%.

With `O=C(Nc1ccc(-c2csc3nccn23)cc1)c1ccc(Cl)cc1`, the Inhibition was found to be 100% in test [1], 50% in test [2] and 54% in test [3].

For `OC(CNCCCc1ccccc1)c1cc(OCc2ccccc2)cc(OCc2ccccc2)c1` (centres undefined), the Inhibition is recorded as 93% in test [1], 85% in test [2] and 8% in test [3].

On to `CN(C)c1ccnc2ccc(NC(=O)Nc3ccnc4ccccc34)cc12`, for which the results for the Inhibition in test [1], in test [2] and in test [3] were 100%, 99% and 15%, respectively.

In the case of `CO/C(=C\C=C\c1cc2cc(Cl)c(Cl)cc2[nH]1)C(=O)NCCN1CCCCC1`, the Inhibition amounted to 81% in test [1], 86% in test [2] and 16% in test [3].

As for `CCOC(=O)c1cnc2c(OC)cc(OC)c(Cl)c2c1Nc1ccccc1`, the Inhibition in test [1] is on record as 99%; in test [2], 100%; in test [3], 13%.

In the case of `C=CCn1c(SCc2c(C)noc2C)nc2scc(-c3cccs3)c2c1=O`, the Inhibition in test [1] came to 88%; in test [2], 34%; in test [3] it was 13%.

For the compound `CC(C)N1CCN(CCCNc2c3ccccc3nc3ccccc23)CC1.Cl`, the Inhibition in test [1] was found to be 100%; in test [2], 1%; in test [3] it was 29%.

`Cc1c(Cn2nc(Cl)c(N3CCNCC3)cc2=O)cccc1NC(=O)Nc1ccc(-c2ccccc2)cc1.O=C(O)C(F)(F)F`: the Inhibition is 80% in test [1], 29% in test [2] and 96% in test [3].

In the case of `CC(=O)Nc1cccc(Nc2nccc(-c3c(-c4cccc(NC(=O)c5c(F)cccc5F)c4)nn4ncccc34)n2)c1`, the Inhibition in test [1] was 96%; in test [2], 51%; in test [3], 83%.

As to `CCOC(=O)c1ccc(N=C2SC(=Cc3cc(Br)ccc3O)C(=O)N2C)cc1`, the Inhibition was 99% in test [1], 96% in test [2] and 0% in test [3].

In the case of `Cc1cc(CN2CCCC(OC(c3ccc(F)cc3)c3ccc(F)cc3)C2)ccc1O` (centres undefined), the Inhibition in test [1] came to 89%; in test [2] it was 82%; in test [3], 28%.

With `COc1ccc(Cc2c(N)nc3nc(N)nc(N)c3c2C)cc1.Cl`, the Inhibition worked out at 94% in test [1], 3% in test [2] and 64% in test [3].

Consider `CC1(C)N=C(N)N=C(N)N1c1ccc2ccccc2c1.Cl`, for which the Inhibition in test [1] came to 95%; in test [2] it was 0%; in test [3], 48%.

Regarding `CC(C)n1ncc2c(C(=O)N3CCCC4CCCCC43)cc(C3CC3)nc21` (centres undefined), the Inhibition in test [1] came to 99%; in test [2], 92%; in test [3], 7%.

`COc1ccc(-c2ccc(CNC(=O)c3ccc(C#N)cc3)c(F)c2)cc1CN1CCCN(C)CC1.O=C(O)C(F)(F)F`: the Inhibition in test [1] is given as 90%; in test [2] it was 1%; in test [3] it was 6%.

Turning to `CC(=O)c1ccccc1OCCSc1nnc(Cc2cccs2)n1C1CCCCC1`, the Inhibition in test [1] was 87%; in test [2] it was 1%; in test [3], 19%.

Take `CC(=O)Nc1nc(C(=O)Nc2cccc(-c3cccc(-c4nc5cccc(C)c5[nH]4)c3)c2)cs1`: the Inhibition was 100% in test [1], 94% in test [2] and 28% in test [3].

As to `CCn1cc(C(=O)O)c(=O)c2cc(F)c(N3CCN(S(=O)(=O)c4ccc(N)cc4)CC3)cc21`, the Inhibition in test [1] is given as 90%; in test [2], 79%; in test [3] it was 0%.

Turning to `CCCNC(=O)C1Cc2c([nH]c3ccc(Br)cc23)C2(CCN(CCc3ccccc3)CC2)N1` (centres undefined), the Inhibition in test [1] turned out to be 99%; in test [2], 49%; in test [3], 16%.

As to `COc1cccc(C(=O)NC(NC(=S)Nc2ccc(OC)cc2[N+](=O)[O-])C(Cl)(Cl)Cl)c1` (centres undefined), the figures for the Inhibition in test [1], in test [2] and in test [3] were 99%, 49% and 9%, respectively.

In the case of `CN1CCCC(CN2CCN(Cc3ccc(-c4ccc(-c5nc6cc(F)ccc6[nH]5)cc4)cc3)CC2)C1.O=C(O)C(F)(F)F` (centres undefined), the Inhibition in test [1] worked out at 100%; in test [2] it was 98%; in test [3] it was 90%.

For `COc1ccc2nc(Nc3nc4cnccc4[nH]3)sc2c1`, the Inhibition in test [1] turned out to be 88%; in test [2], 26%; in test [3], 8%.

In the case of `O=C(Nc1cccc(C(F)(F)F)c1)c1ccc(S(=O)(=O)NCC2CCCN2CC2CCCCC2)cc1.O=C(O)C(F)(F)F` (centres undefined), the Inhibition in test [1] was found to be 98%; in test [2], 3%; in test [3], 14%.

With `Cc1[nH]c(C)c(-c2cccc(-c3ccc(OC(F)(F)F)cc3)c2)c(=O)c1Br`, the Inhibition in test [1] stood at 97%; in test [2] it was 96%; in test [3] it was 45%.

As to `O=C(NC1CCN(Cc2ccccc2O)C1)c1ccc(-c2ccccc2)cc1.O=C(O)C(F)(F)F` (centres undefined), the values for the Inhibition in test [1], in test [2] and in test [3] were 99%, 25% and 0%, respectively.

Turning to `N=C(N)Nc1nc(CCCCCCCCc2csc(NC(=N)N)n2)cs1`, the Inhibition was 100% in test [1], 28% in test [2] and 27% in test [3].

Take `N#Cc1ccc(CN2CCC(Oc3ccc(NC(=O)c4ccco4)cc3Cl)CC2)cc1.O=C(O)C(F)(F)F`: the Inhibition in test [1] amounted to 95%; in test [2] it was 96%; in test [3], 7%.

Regarding `COc1ccccc1-c1cccc(Nc2c(Nc3ccc(Cl)cc3)c(=O)c2=O)c1`, the Inhibition was found to be 81% in test [1], 47% in test [2] and 20% in test [3].

As to `CO/C(=C\C=C\c1cc2cc(Cl)c(Cl)cc2[nH]1)C(=O)NCCCN1CCN(c2cccc(OC)c2)CC1`, the values for the Inhibition in test [1], in test [2] and in test [3] were 100%, 93% and 61%, respectively.

On to `Nc1nccc2ccc(-c3ccc4nccn4c3)cc12.O=C(O)C(F)(F)F`, for which the Inhibition came to 100% in test [1], 100% in test [2] and 15% in test [3].

For `CCCCCCCNCc1c(O)ccc2c(CNCCCCCCC)c(O)ccc12.Cl`, the Inhibition in test [1] worked out at 100%; in test [2] it was 99%; in test [3], 29%.

As to `COc1ccc(OC)c(-c2ccc(=O)n(CC(=O)Nc3cccc4ccccc34)n2)c1`, the Inhibition was 100% in test [1], 95% in test [2] and 0% in test [3].

As for `CC(CN1CCN(C)CC1)C(=O)Nc1ccc(-c2csc(-c3nc4ccccc4[nH]3)c2)cc1` (centres undefined), the Inhibition in test [1] was found to be 93%; in test [2] it was 26%; in test [3] it was 15%.

On to `CCCN(CCC)CCCNc1ccc(C(=O)Nc2ccc(C(C)C)cc2)cc1[N+](=O)[O-]`, for which the values for the Inhibition in test [1], in test [2] and in test [3] were 98%, 38% and 17%, respectively.

Take `COc1ccccc1CN1CCC(CNC(=O)c2cc(-c3ccc(N(C)C)cc3)cs2)C1.O=C(O)C(F)(F)F` (centres undefined): the Inhibition in test [1] is reported as 82%; in test [2] it was 16%; in test [3], 17%.

Regarding `O=C(O)C(F)(F)F.O=c1[nH]ccc2nc(N[C@@H]3CCCNC3)nc(Nc3ccc(S(=O)(=O)N4CCOCC4)cc3)c12`, the Inhibition is 96% in test [1], 99% in test [2] and 13% in test [3].

As to `CCN1CCN(c2ccc(Nc3c4ccccc4nc4ccccc34)cc2)CC1`, the Inhibition in test [1] worked out at 99%; in test [2], 100%; in test [3], 24%.

Take `N=C(N)NN=CC(=O)Nc1cccc(C(F)(F)F)c1.O=S(=O)(O)O`: the Inhibition in test [1] was found to be 99%; in test [2] it was 25%; in test [3], 21%.

Consider `CCc1nc(N)nc(N)c1-c1ccc(F)c(F)c1`, for which the Inhibition in test [1] stood at 98%; in test [2] it was 0%; in test [3] it was 58%.

`O=C(Nc1cccc(N2CCC(NCc3cnn(-c4cccc(F)c4)c3)CC2)c1)c1ccncc1`: the Inhibition is listed as 84% in test [1], 40% in test [2] and 50% in test [3].

In the case of `CC(=O)Nc1nc(C(=O)Nc2cccc(-c3ccc(-c4nc5cc(F)ccc5[nH]4)cc3)c2)cs1`, the Inhibition came to 100% in test [1], 32% in test [2] and 54% in test [3].

As to `Cc1cc(Nc2cccc(C(F)(F)F)c2)nc(NCc2ccccc2)n1`, the figures for the Inhibition in test [1], in test [2] and in test [3] were 100%, 95% and 17%, respectively.

Take `CCN(CC)CCCN(Cc1ccc(-c2ccc(C(F)(F)F)cc2)cc1)C(=O)Cn1c(SCc2cccc(F)c2F)cc(=O)c2ccccc21.O=C(O)C(O)C(O)C(=O)O`: the results for the Inhibition in test [1], in test [2] and in test [3] were 87%, 82% and 45%, respectively.

As to `COc1ccccc1C(=O)N1CCN(Cc2cccs2)CC1`, the Inhibition in test [1] is 96%; in test [2] it was 1%; in test [3] it was 87%.

In the case of `CCNc1cc(C(=O)N[C@@H](Cc2ccccc2)[C@H](O)CNC2(C(C)C)CCC2)cc(N2CCCCS2(=O)=O)c1.Cl`, the Inhibition in test [1] is 99%; in test [2] it was 85%; in test [3] it was 0%.

Consider `O=C(NC1CCN(Cc2ccc(O)cc2)CC1)c1ccc(Cl)c(Cl)c1.O=C(O)C(F)(F)F`, for which the Inhibition in test [1] was found to be 95%; in test [2], 3%; in test [3], 1%.

For the compound `Cc1cc(NCC(c2ccccc2)c2ccccc2)nc(NCC2CCCCC2)n1`, the Inhibition in test [1] came out at 100%; in test [2] it was 93%; in test [3], 12%.

As to `O=C(C=Cc1ccc(Cl)c(Cl)c1)NCCCCCN1CCC(CCCNS(=O)(=O)c2ccc(F)cc2)CC1`, the Inhibition in test [1] worked out at 93%; in test [2], 20%; in test [3], 52%.

Take `CC(C)(C)c1ccc(N2C(N)=NC(N)=NC2(C)C)cc1.Cl`: the Inhibition in test [1] came out at 93%; in test [2], 0%; in test [3], 27%.

For `CC1(C)CCC(C)(C)c2c1ccc(C1CCN(CCCCNC(=O)c3ccc(-c4ccc(C#N)cc4)cc3)CC1)c2O`, the Inhibition in test [1] stood at 100%; in test [2], 85%; in test [3] it was 81%.

For the compound `Fc1ccc2[nH]c(-c3cccc(-c4cccc(CN5CCN(c6ccncc6)CC5)c4)c3)nc2c1.O=C(O)C(F)(F)F`, the Inhibition is listed as 100% in test [1], 99% in test [2] and 71% in test [3].

Take `CN1CCCN(Cc2cccc(-c3cccc(NC(=O)c4cccc(Cl)c4)c3)c2)CC1.O=C(O)C(F)(F)F`: the Inhibition in test [1] was 96%; in test [2], 20%; in test [3], 17%.

Consider `Cn1c(Nc2nnc(C3CC3)s2)nc2cc(Nc3ccnc(Nc4cccc(CS(C)(=O)=O)c4)n3)ccc21`, for which the Inhibition in test [1] was found to be 97%; in test [2], 83%; in test [3], 0%.

Consider `Nc1nc(N)c2c(ccc3c2ccn3CCCF)n1`, for which the figures for the Inhibition in test [1], in test [2] and in test [3] were 94%, 0% and 61%, respectively.

Values taken from ChEMBL document CHEMBL1157539, “Thousands of chemical starting points for antimalarial lead identification” (Nature, 2010).
